Calls of active or inactive are those of the source.
Key:
[1] = tested on: Wnt5a (protein binding on small-molecule microarray); test: Wnt5a binders on small-molecule microarray, primary screen, biophysical, 635/667 nm fluorescence (AID 1142); conditions: 635 nm fluorescence, higher = more signal;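 note: fluorescence read at 667 nm with signal to noise per printed feature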
[2] = cell viability in Huh7 cells, primary screen, cytotoxicity control for HCV replication inhibitor project, CellTiter-Glo luminescence, basal, 48 h (AID 1143); conditions: Huh7 HCV replicon, higher = more signal, called active from +8 up or from −8 down;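 note: Huh7 hepatoma cells carrying a hepatitis C replication reporter with no stimulus; test concentration not given here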
[3] = CREB reporter modulators without forskolin, primary screen, cell-based, PC12, CRE-LacZ reporter, unstimulated (AID 1145); conditions: no forskolin, luminescence, 4.5 h, higher = more signal, called active from +8 up or from −8 down
[4] = CREB reporter modulators under forskolin, primary screen, cell-based, PC12, CRE-LacZ reporter, forskolin-stimulated (AID 1146); conditions: luminescence, 4.5 h, higher = more signal, called active from +8 up or from −8 down;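 note: PC12 cells with 6xCRE LacZ reporter stimulated by forskolin 10 µM; beta-galactosidase reporter signal reflecting CREB driven transcription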
[5] = biological target: Streptavidin (Streptomyces avidinii) (UniProt P22629); test: streptavidin binders on small-molecule microarray, primary screen, artefact control for SMM compound annotation, biophysical, 635/667 nm fluorescence (AID 1147); conditions: streptavidin binding, higher = more signal;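 note: signal reflects streptavidin binding to arrayed compounds as a control protein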
[6] = small-molecule binders of probe aInhba, primary screen, biochemical, small-molecule microarray, 635/667 nm fluorescence (AID 1148); conditions: higher = more signal;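 note: score merges 667nm spot fluorescence with signal-to-noise for antibody binding to printed compounds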
Torsin-1A (Homo sapiens) [7] = biological target: Torsin-1A (Homo sapiens) (UniProt O14656); test: torsin A binders from cell lysate, primary screen, small-molecule microarray, wild-type, 635/667 nm (AID 1149); conditions: COS7 hTOR1A-WT lysate, 635 nm fluorescence, higher = more signal
Torsin-1A (Homo sapiens) [8] = biological target: Torsin-1A (Homo sapiens) (UniProt O14656); test: small-molecule binders of mutant TOR1A in lysate, primary screen, cell lysate, small-molecule microarray, COS7 lysate, 635/667 nm fluorescence (AID 1150); conditions: COS7 hTOR1A mutant lysate, 635 nm fluorescence, higher = more signal;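 note: score pools 667 nm emission and signal to noise measuring lysate protein binding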
[9] = tested on: Sonic hedgehog protein (Shh); test: small-molecule binders of Shh protein, primary screen, biochemical, small-molecule microarray, 635/667 nm fluorescence (AID 1151); conditions: small-molecule microarray binding, 635 nm fluorescence; higher = more signal;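 note: Shh protein binding to compounds spotted on small-molecule microarray slides; score combines spot fluorescence intensity with signal-to-noise across triplicate slides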
[10] = E. coli DRC41 culture turbidity changes, primary screen, E. coli filamentation inducer project, strain DRC41, OD650, 48 h (AID 1152);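 note: E. coli MC1000 strain DRC41 lacking acrAB efflux pump and sulA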; conditions: E. coli DRC41 (acrAB sulA), higher = more signal, called active from +8 up or from −8 down
[11] = small-molecule binders of probe aLefty1, primary screen, biochemical, small-molecule microarray, 635/667 nm fluorescence (AID 1153); conditions: higher = more signal;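 note: score merges spot fluorescence with signal-to-noise ratio from the scanned slide images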
[12] = PSAC antagonists in infected red cells, primary screen, cell-based, P. falciparum Indochina, OD700, 1 h (AID 1154); conditions: P. falciparum Indochina infected RBC osmotic lysis, higher = more signal, called active from +8 up or from −8 down
[13] = PSAC antagonists in infected red cells, primary screen, cell-based, P. falciparum Indochina, OD700, 2 h (AID 1155);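 note: lysis reports solute entry through the parasite surface anion channel PSAC; channel blockers reduce lysis of infected cells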; conditions: P. falciparum Indochina infected erythrocytes, osmotic lysis OD700; higher = more signal, called active from +8 up or from −8 down
[14] = osmotic lysis modulators in infected erythrocytes, primary screen, PSAC antagonist project, cell-based, P. falciparum Indochina, OD700, 3 h (AID 1156); conditions: higher = more signal, called active from +8 up or from −8 down
[15] = PSAC antagonists in infected red cells, primary screen, cell-based, P. falciparum Indochina, OD700, 18 h (AID 1157); conditions: P. falciparum Indochina infected erythrocytes, osmotic lysis OD700, 18 h; higher = more signal, called active from +8 up or from −8 down
[16] = modulators of S6 phosphorylation in cells, primary screen, cell-based, A549, cytoblot, luminescence, serum-stimulated (AID 1158); conditions: A549 phospho-S6 cytoblot, 5 h, higher = more signal;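 note: serum-stimulated A549 lung adenocarcinoma cells; signal is phosphorylated S6 detected by cytoblot immunostaining with HRP secondary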
[17] = biological target: NADPH oxidase 2 (Homo sapiens) (UniProt P04839); test: NOX2-dependent H2O2 signal modulators, primary screen, NOX inhibitor project, cell-based, HEK293-NOX2, PMA-stimulated, Amplex Red fluorescence (AID 1159); conditions: 45 min, higher = more signal, called active from +8 up or from −8 down; note: test concentration not given here
[18] = biological target: NADPH oxidase 4 (Homo sapiens) (UniProt Q9NPH5); test: NOX4-dependent H2O2 signal modulators, primary screen, NOX inhibitor project, cell-based, HEK293-NOX4, tetracycline-induced, Amplex Red fluorescence (AID 1160); conditions: 45 min, higher = more signal, called active from +8 up or from −8 down
[19] = biological target: NADPH oxidase 5 (Homo sapiens) (UniProt Q96PH1); test: NOX5-dependent H2O2 signal modulators, primary screen, NOX inhibitor project, cell-based, HEK293-NOX5, Amplex Red fluorescence (AID 1161); conditions: HEK293-NOX5, ionomycin, 45 min, higher = more signal
[20] = A549 cell viability effects, profiling panel, calcein-AM fluorescence, 48 h, basal (AID 1162); conditions: higher = more signal; note: test concentration not given here

Chain of Torsin-1A (Homo sapiens) (O14656 whole entry, looked up): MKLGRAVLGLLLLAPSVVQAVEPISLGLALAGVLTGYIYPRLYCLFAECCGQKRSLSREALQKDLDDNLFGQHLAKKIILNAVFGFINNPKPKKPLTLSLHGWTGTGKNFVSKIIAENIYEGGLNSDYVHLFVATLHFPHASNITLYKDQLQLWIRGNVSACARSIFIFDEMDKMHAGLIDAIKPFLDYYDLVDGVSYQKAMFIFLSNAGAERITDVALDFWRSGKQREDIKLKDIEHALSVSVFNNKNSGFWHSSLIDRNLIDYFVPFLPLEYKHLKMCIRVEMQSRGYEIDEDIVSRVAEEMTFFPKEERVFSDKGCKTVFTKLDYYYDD
Chain of NADPH oxidase 2 (Homo sapiens) (P04839 whole entry, looked up): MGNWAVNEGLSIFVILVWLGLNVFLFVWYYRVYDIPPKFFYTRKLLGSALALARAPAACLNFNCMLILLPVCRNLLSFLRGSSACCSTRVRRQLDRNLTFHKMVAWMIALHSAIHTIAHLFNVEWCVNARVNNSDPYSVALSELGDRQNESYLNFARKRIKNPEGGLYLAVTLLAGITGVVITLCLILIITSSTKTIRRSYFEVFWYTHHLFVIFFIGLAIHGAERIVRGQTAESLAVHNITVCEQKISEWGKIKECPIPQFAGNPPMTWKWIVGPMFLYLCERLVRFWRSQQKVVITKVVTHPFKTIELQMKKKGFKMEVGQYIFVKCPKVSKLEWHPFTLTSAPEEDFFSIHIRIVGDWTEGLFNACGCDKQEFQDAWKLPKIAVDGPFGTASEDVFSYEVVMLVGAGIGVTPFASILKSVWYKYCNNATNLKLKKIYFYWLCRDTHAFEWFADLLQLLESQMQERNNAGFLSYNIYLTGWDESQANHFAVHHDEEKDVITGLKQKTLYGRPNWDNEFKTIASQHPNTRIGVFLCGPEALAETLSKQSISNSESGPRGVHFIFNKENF
Chain of NADPH oxidase 4 (Homo sapiens) (Q9NPH5 whole entry, looked up): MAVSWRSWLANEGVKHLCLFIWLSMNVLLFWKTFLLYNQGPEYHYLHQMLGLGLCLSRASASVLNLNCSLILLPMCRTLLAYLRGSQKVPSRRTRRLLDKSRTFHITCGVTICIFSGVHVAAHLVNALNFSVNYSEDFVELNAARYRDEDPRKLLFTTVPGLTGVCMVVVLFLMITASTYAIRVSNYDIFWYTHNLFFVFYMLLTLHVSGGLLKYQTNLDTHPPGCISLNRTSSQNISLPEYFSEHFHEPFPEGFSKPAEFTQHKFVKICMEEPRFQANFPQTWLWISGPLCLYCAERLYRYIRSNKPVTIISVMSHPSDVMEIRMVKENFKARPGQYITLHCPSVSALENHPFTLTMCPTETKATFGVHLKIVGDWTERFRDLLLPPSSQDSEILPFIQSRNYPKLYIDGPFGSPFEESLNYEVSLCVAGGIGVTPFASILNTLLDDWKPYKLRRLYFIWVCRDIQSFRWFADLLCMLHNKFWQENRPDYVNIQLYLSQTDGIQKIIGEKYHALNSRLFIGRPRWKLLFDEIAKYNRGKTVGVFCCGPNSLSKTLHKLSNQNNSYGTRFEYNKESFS
Chain of Streptavidin (Streptomyces avidinii) (P22629 whole entry, looked up): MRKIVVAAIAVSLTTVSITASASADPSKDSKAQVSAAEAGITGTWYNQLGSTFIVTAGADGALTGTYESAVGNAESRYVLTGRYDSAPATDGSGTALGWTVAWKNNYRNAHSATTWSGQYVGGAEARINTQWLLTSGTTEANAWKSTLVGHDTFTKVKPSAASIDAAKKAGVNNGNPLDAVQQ
Chain of NADPH oxidase 5 (Homo sapiens) (Q96PH1 whole entry, looked up): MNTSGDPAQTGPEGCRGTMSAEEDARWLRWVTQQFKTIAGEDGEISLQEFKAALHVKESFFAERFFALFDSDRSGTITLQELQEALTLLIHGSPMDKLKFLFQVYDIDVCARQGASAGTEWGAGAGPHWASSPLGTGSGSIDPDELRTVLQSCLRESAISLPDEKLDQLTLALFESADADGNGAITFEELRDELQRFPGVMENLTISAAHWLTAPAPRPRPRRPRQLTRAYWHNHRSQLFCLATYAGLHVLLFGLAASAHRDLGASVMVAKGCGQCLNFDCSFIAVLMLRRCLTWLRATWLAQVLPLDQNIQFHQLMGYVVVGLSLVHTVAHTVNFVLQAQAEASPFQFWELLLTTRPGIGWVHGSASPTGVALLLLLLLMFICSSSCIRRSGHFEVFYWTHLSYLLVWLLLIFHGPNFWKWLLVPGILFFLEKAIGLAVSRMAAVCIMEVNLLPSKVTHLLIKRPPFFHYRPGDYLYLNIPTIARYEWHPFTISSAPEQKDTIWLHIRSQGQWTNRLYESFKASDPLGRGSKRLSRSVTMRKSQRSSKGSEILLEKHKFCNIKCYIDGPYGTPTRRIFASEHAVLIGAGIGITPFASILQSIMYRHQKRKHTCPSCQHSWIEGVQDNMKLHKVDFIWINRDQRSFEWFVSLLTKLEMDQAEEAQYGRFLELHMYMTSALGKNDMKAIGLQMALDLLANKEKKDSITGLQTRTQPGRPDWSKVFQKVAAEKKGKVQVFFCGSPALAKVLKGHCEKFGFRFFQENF

Compound	composite z-score [1]	z-score [2]	z-score [3]	z-score [4]	composite z-score [5]	composite z-score [6]	composite z-score (Torsin-1A (Homo sapiens) [7])	composite z-score (Torsin-1A (Homo sapiens) [8])	composite z-score [9]	z-score [10]	composite z-score [11]	z-score [12]	z-score [13]	z-score [14]	z-score [15]	z-score [16]	z-score [17]	z-score [18]	z-score [19]	z-score [20]
C/C=C/[C@@H](CCn1cc(CCO[Si](C(C)C)(C(C)C)C(C)C)nn1)[Si](C)(C)c1ccc(OC)cc1	-0.569	-3.19 (inactive)	3.29 (inactive)	-1.01 (inactive)	-1.27	-0.39	-0.72	0.741	-0.526	0.415 (inactive)	-0.315	0.305 (inactive)	0.0452 (inactive)	-0.606 (inactive)	-1.92 (inactive)	2.96	-0.937 (inactive)	0.0135 (inactive)	-0.497	1.74
CO[C@H]1O[C@H](CO)[C@@H](OC(=O)Nc2ccccc2)[C@H](OC(=O)Nc2ccccc2-c2ccccc2)[C@H]1OC(=O)Nc1ccccc1-c1ccccc1	0.289	-5.87 (inactive)	1.56 (inactive)	0.028 (inactive)	0.787	-0.0506	0.56	0.679	0.877	0.663 (inactive)	0.302	3.27 (inactive)	-0.843 (inactive)	-1.21 (inactive)	-1.81 (inactive)	0.668	-6.45 (inactive)	-0.665 (inactive)	-1.43	-4.11
Cc1ccc(S[C@]2(C(=O)NC3CC3)CC(=O)N(Cc3ccccc3C(F)(F)F)[C@@H]2c2ccc(CO)cc2I)cc1	0.132	-2.54 (inactive)	-0.114 (inactive)	-0.479 (inactive)	-0.297	-0.0523	-0.0139	0.231	0.385	2.31 (inactive)	0.309	5.75 (inactive)	-0.15 (inactive)	0.693 (inactive)	-1.31 (inactive)	1.8	1.42 (inactive)	-2.36 (inactive)	1.21	0.243
CC(C)N1C(=O)c2ccccc2[C@@H](C(=O)NCc2ccccc2)[C@@H]1c1ccc(CO)cc1	0.0422	-0.144 (inactive)	0.0279 (inactive)	-0.659 (inactive)	-1.17	-0.206	0.81	0.436	-0.49	1.12 (inactive)	-0.15	2.59 (inactive)	0.425 (inactive)	0.884 (inactive)	0.818 (inactive)	0.325	-0.00885 (inactive)	0.454 (inactive)	-0.101	0.538
NCCCCCCNC(=O)[C@@H]1C[C@@H]2C(=O)N[C@@H](Cc3ccccc3)C(=O)N2[C@@H]1c1ccc(O)cc1	0.0167	-0.136 (inactive)	1.52 (inactive)	-1.12 (inactive)	0.91	0.229	0.104	0.416	0.507	0.717 (inactive)	0.443	3.47 (inactive)	0.374 (inactive)	-6.59 (inactive)	0.276 (inactive)	-0.118	1.18 (inactive)	1.3 (inactive)	0.846	0.987
COC(=O)C(CC#Cc1ccc2c(c1)[C@]1(C(=O)N2)[C@H](C(N)=O)[C@H]2C(=O)O[C@H](c3ccccc3)[C@H](c3ccccc3)N2[C@@H]1c1ccc(O)cc1)C(=O)OC	-0.156	-0.229 (inactive)	0.182 (inactive)	-0.909 (inactive)	-1.09	-0.504	-0.372	0.488	-0.295	1.66 (inactive)	-0.696	14.5 (active)	1.23 (inactive)	0.974 (inactive)	0.37 (inactive)	0.331	1.32 (inactive)	0.297 (inactive)	1.1	0.685
CC(C)(C)OC(=O)CC[C@@]1(C(=O)NCc2ccccc2)N=C(c2ccc(OCCCO)cc2)O[C@@H]1c1ccccc1CN=[N+]=[N-]	1.14	-5.23 (inactive)	1.46 (inactive)	-1.42 (inactive)	1.17	0.156	0.807	0.312	0.285	2.4 (inactive)	-0.14	26.3 (active)	16.7 (active)	-0.187 (inactive)	0.712 (inactive)	2.07	-0.046 (inactive)	-0.0643 (inactive)	-1.35	1.09
COCCCNC(=O)[C@@]1(Cc2ccccc2)N=C(c2ccc(OCCCO)cc2)O[C@H]1c1ccccc1N=[N+]=[N-]	0.834	-4.48 (inactive)	1.74 (inactive)	-1.74 (inactive)	0.356	0.49	0.544	0.449	0.475	1.78 (inactive)	0.826	29.6 (active)	27.1 (active)	3.66 (inactive)	1.92 (inactive)	0.98	-0.14 (inactive)	0.523 (inactive)	-1.57	-0.622
COc1ccc(/C=C/C(=O)c2cccc(OCC(=O)OC(C)(C)C)c2)cc1	-0.132	-0.385 (inactive)	0.622 (inactive)	-0.588 (inactive)	-0.152	-0.363	0.349	0.179	-0.139	1.42 (inactive)	-0.113	30.9 (active)	25.8 (active)	0.746 (inactive)	1.41 (inactive)	0.112	-1.32 (inactive)	0.197 (inactive)	-3.7	0.764
CCCNC(=O)[C@@]1(Sc2ccc(C)cc2)CC(=O)N(Cc2cc(C(F)(F)F)cc(C(F)(F)F)c2)[C@@H]1c1ccc(CO)cc1I	0.0758	-3.48 (inactive)	0.0279 (inactive)	-1.35 (inactive)	-0.179	0.172	-0.365	0.0283	0.158	3.98 (inactive)	0.114	2.98 (inactive)	0.438 (inactive)	-0.436 (inactive)	-0.191 (inactive)	4.1	1.32 (inactive)	-1.29 (inactive)	1.37	2.5
COCCOC(=O)N1C(=O)[C@@]2(c3cc(C#CC4(O)CCCCCC4)ccc31)[C@H](c1ccc(O)cc1)N1[C@H](c3ccccc3)[C@H](c3ccccc3)OC(=O)[C@H]1[C@@H]2C(N)=O	0.496	-2.03 (inactive)	-0.168 (inactive)	-0.304 (inactive)	0.629	0.101	0.0241	0.497	1.22	1.91 (inactive)	0.181	1.14 (inactive)	-1.24 (inactive)	-1.54 (inactive)	-2.13 (inactive)	0.736	1.97 (inactive)	0.751 (inactive)	1.29	0.0692
COc1ccc([Si](C)(C)[C@H]2[C@H](CCO)O[C@@]3(C(=O)N(Cc4ccc(N5C(=O)c6cccc7cccc5c67)cc4)c4ccccc43)[C@@H]2C)cc1	-0.158	-6.16 (inactive)	0.399 (inactive)	-1.05 (inactive)	0.338	-0.101	-0.294	-0.124	-0.0681	1.19 (inactive)	-0.147	3.64 (inactive)	2.29 (inactive)	-0.273 (inactive)	1.23 (inactive)	1.63	0.469 (inactive)	0.821 (inactive)	0.378	-1.02
CC(=O)OC(C/C=C\B1OC(C)(C)C(C)(C)O1)c1ccccc1 (stereo not given)	-0.115	-3.4 (inactive)	3.04 (inactive)	-2.27 (inactive)	-0.748	-0.284	-0.611	0.301	-0.236	-2.2 (inactive)	-0.147	0.344 (inactive)	-0.832 (inactive)	-0.628 (inactive)	-1.04 (inactive)	3.07	-0.889 (inactive)	0.478 (inactive)	-2.94	2.43
CCCCCN1CC=CC23O[C@@H]4/C=C\CCC(C)OC(=O)C4[C@H]2C(=O)N(CCO)[C@@H]3C1=O (stereo not given in full)	-0.376	-0.989 (inactive)	1.02 (inactive)	-1.06 (inactive)	-0.877	-0.233	0.615	0.816	-0.542	2.08 (inactive)	-0.147	2.04 (inactive)	0.402 (inactive)	0.944 (inactive)	0.0613 (inactive)	0.0564	1.88 (inactive)	-0.354 (inactive)	2.5	0.414
CC(C)(C)OC(=O)CC[C@]1(C(=O)NCc2ccccc2)N=C(c2ccc(OCCCO)cc2)O[C@H]1c1ccccc1N=[N+]=[N-]	1.11	-3.04 (inactive)	1.13 (inactive)	-1.4 (inactive)	1.71	0.317	0.466	0.78	0.425	1.78 (inactive)	0.598	30.9 (active)	27.9 (active)	2.08 (inactive)	6.66 (inactive)	1.55	-2.28 (inactive)	-0.17 (inactive)	-2.3	0.117
CC(C)C[C@@H]1NC(=O)[C@@]23C(=O)N[C@@H](Cc4ccccc4)C2[C@H](C)[C@@]2(C)O[C@H]2C3/C=C/C/C=C\CNC(=O)[C@H](Cc2ccccc2)NC1=O (stereo not given in full)	-0.108	-4.13 (inactive)	4.56 (inactive)	-2.06 (inactive)	-0.198	-0.082	0.305	0.384	0.46	1.76 (inactive)	-0.147	1.53 (inactive)	-0.0735 (inactive)	0.966 (inactive)	0.256 (inactive)	0.497	-0.188 (inactive)	0.692 (inactive)	-3.15	0.823
CCOC(=O)C[C@H]1[C@H](OC(=O)c2cc3ccccc3oc2=O)[C@@H](NC(=O)c2ccccc2)c2cc(OCCCO)ccc2N1C(=O)Cc1ccc(OC)cc1	0.146	-4.64 (inactive)	8.63 (active)	-2.07 (inactive)	0.0709	0.0464	0.151	0.098	0.251	3.12 (inactive)	-0.0051	3.28 (inactive)	-0.825 (inactive)	0.076 (inactive)	-2.29 (inactive)	2.39	-0.224 (inactive)	0.106 (inactive)	0.874	-0.0571
